# MBD2 inh – inhibitors of MBD2 binding to methylated DNA, primary screen, biochemical, TR-FRET, DNA-binding domain, human | MBD2 binding to methylated oligonucleotide | inhibition, % at 4.4 µM | 370,000 tested, 0.31% active; in the data active means inhibition above about 13%
# LEDGF integ inh – blockers of LEDGF/p75-dependent integrase strand transfer – biochemical, TR-FRET, high throughput, primary screen | HIV-1 integrase (with human LEDGF/p75) | TR-FRET IN-LEDGF/p75 DNA integration, Eu/Cy5 | inhibition, % at 3.7 µM | 370,000 tested, 0.64% active | AID 743269, 2014;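 active means inhibition above the screen-wide mean plus 3 SD, cut at about 13% in these data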;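 further: signal is the Cy5 over europium emission ratio at 671 and 618 nm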
# UHRF1 MBD2 ctr – UHRF1 methylated DNA binding inhibitors, primary screen, counter-screen for MBD2 inhibitor project, biochemical, TR-FRET, human UHRF1, single concentration; inhibition, % at 4.4 µM; AID 687016, 2013; UHRF1 binding to methylated oligo; E3 ubiquitin-protein ligase UHRF1 (Homo sapiens), Q96T88; 370,000 tested, 0.75% active; in the data active means inhibition above about 21%;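 further: UHRF1 SRA domain binding a hemimethylated CpG hairpin DNA probe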
# TCR-CD3 inh – inhibitors of human TCR-CD3 interaction, primary screen, biochemical, fluorescence, TAMRA-labeled TCR probe. 360,000 tested, 0.37% active. inhibition, % at 9.4 µM. AID 651800, 2012;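 further: recombinant mutant TCR 2C K166C tagged with TAMRA read by polarization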
# Rin1-Abl PPI inh – inhibitors of Rin1-Abl protein binding, primary screen, biochemical, TR-FRET | Tyrosine-protein kinase ABL1 (Homo sapiens) + Ras and Rab interactor 1 (Homo sapiens), … | inhibition, % at 7.35 µM | AID 588664, 2011 | 360,000 tested, 0.4% active; in the data active means inhibition above about 5%, passing the limit was not always enough
# BSA TAMRA ctr – compounds interfering with TAMRA-BSA probe, counter-screen for TCR-CD3 interaction inhibitor project, biochemical, fluorescence, TAMRA-labeled BSA. shares compounds with TCR-CD3 inh. TAMRA-labeled BSA probe fluorescence counterscreen. inhibition, % at 9.4 µM. 1,200 tested, 10% active. AID 652035, 2013; in the data active means inhibition above about 23%
# TCR-CD3 inh conf – TCR-CD3 interaction inhibitors, retest, confirmation, biochemical, fluorescence, TAMRA-labeled TCR probe. AID 652036, 2013. TAMRA-labeled TCR probe fluorescence binding assay. shares compounds with TCR-CD3 inh. inhibition, % at 9.4 µM. 1,200 tested, 48% active
# Hits are given with their value; n = inactive; x = not tested or not shown. In the library only some 2% were active in any assay of this set; here they are far more common. Unless noted, no stated cut-off is given here; in the data, active means inhibition above about 19%; inactive means the rest.
SMILES,MBD2 inh,LEDGF integ inh,UHRF1 MBD2 ctr,TCR-CD3 inh,Rin1-Abl PPI inh,BSA TAMRA ctr,TCR-CD3 inh conf
Cc1ccc(Cn2nnc3c2-c2ccccc2S(=O)(=O)N(C)C3)cc1,n,n,n,x,x,x,x
CC(C)CCN1CCC(CN2C(=S)NC[C@@H]2Cc2ccccc2)CC1,n,n,n,n,n,x,x
O=C(CNC(=O)c1ccccc1F)NNC(=O)c1ccccc1O,n,n,n,58,n,n,44
COC(=O)c1ccc2nc(-c3cccc(Br)c3)c(Cc3cccc(Cl)c3)n2c1,n,n,n,n,x,x,x
Cc1cccc(-n2c(O)c(/C=N/NC(=O)c3ccccc3Cl)c3ccccc3c2=O)n1,n,n,n,28,n,n,37
CC(=O)C1=C(O)C(=O)N(CCc2c[nH]c3ccccc23)C1c1ccc(C)cc1 (stereo not drawn),n,n,n,n,n,x,x
COc1ccccc1N1CCN(S(=O)(=O)CCNC(=O)CCc2ccccc2)CC1,n,n,n,n,n,x,x
COc1ccccc1CN1CCC(CNS(=O)(=O)c2cc(-c3onc(C)c3C)ccc2OC)CC1,n,n,n,n,n,x,x
COc1ccc(C(=O)OCC(=O)Nc2ccc3[nH]c(=O)[nH]c3c2)cc1,n,n,n,n,n,x,x
COC(=O)[C@H](CC(C)C)N1Cc2nnn(Cc3ccc(C)cc3)c2-c2cc(F)ccc2S1(=O)=O,n,n,n,x,x,x,x
O=C(COc1ccc(Br)cc1)OCCN1CCCCC1,n,n,n,n,n,x,x
CC(=O)Nc1cccc(NC(=O)COc2ccccc2C)c1,n,n,n,21,n,n,n
COc1ccc2noc3c2c1C(=O)c1ccccc1-3,n,n,n,22.3,n,44.1,28.6
N#Cc1c(N)sc2c1CCCCCC2,n,n,n,n,n,x,x
CCCc1nc2ccc(C)cn2c1Cc1cccc(F)c1,n,n,n,n,n,x,x
CCCCCCCCCCCCCC(=O)NO,n,n,n,n,n,x,x
COC(=O)[C@]12C[C@H](CC(=O)NCCC(C)C)C(=O)N(Cc3ccco3)C1=C[C@H](C1CCCC1)O[C@@H]2C,n,n,n,x,x,x,x
CC1=NN(C(=O)c2ccccc2Cl)C(O)(c2ccccc2)C1 (stereo not drawn),n,n,n,21,n,n,n
CCOC(=O)C1CCCN(Cc2ccccc2C)C1 (stereo not drawn),n,n,n,n,n,x,x
O=C(OCc1cn(Cc2ccc(F)c(F)c2)nn1)N1CCCC1,n,n,n,x,x,x,x
CC(C)COC(=O)N(C)C[C@@H]1OCc2cnnn2CCCC(=O)N([C@@H](C)CO)C[C@H]1C,n,n,n,n,n,x,x
COc1cc2cc3c(N)c(C(=O)NCc4ccco4)sc3nc2cc1OC,x,x,x,x,n,x,x
CCC(NC(=O)c1ccccc1NC(=O)c1ccccc1)C(=O)NNC(=O)c1cccnc1 (stereo not drawn),n,n,n,n,n,x,x
Cc1ccc(/C=N/NC(=O)c2nnn(-c3nonc3N)c2-c2ccc3c(c2)OCO3)s1,n,n,n,n,n,x,x
C[C@H](CO)N1C[C@H](C)[C@@H](CN(C)S(=O)(=O)c2cccs2)Oc2ccc(NC(=O)Nc3ccc(C(F)(F)F)cc3)cc2C1=O,n,n,n,27.6,n,n,19.3
SMILES,MBD2 inh,LEDGF integ inh,UHRF1 MBD2 ctr,TCR-CD3 inh,Rin1-Abl PPI inh,BSA TAMRA ctr,TCR-CD3 inh conf
CN1CCN(c2ncnc3c2ncn3[C@H]2CN(Cc3ccc(F)cc3)C[C@@H](CO)O2)CC1,n,n,n,n,n,x,x
O=C(CSc1nnc(-c2ccccc2)n1-c1ccccc1)NN=C/C=C\c1ccccc1[N+](=O)[O-],n,n,n,x,x,x,x
CCC1CCc2sc(C(=O)OCC(=O)N(CCOC)c3c(N)n(Cc4ccccc4)c(=O)[nH]c3=O)cc2C1 (stereo not drawn),n,n,n,n,n,x,x
CN(C)/C=C1\SC(=S)N(c2ccc(Br)cc2)C1=O,n,n,n,30.5,n,90.0,76.0
O=C(CCN=C1NS(=O)(=O)c2ccccc21)OCc1nnc(-c2ccccc2)o1,n,n,n,n,n,x,x
CCN(Cc1nc2ccccc2c(=O)[nH]1)C(=O)c1ccc(C)c(NC(=O)c2ccco2)c1,n,n,n,n,n,x,x
O=C(NNC(=O)c1ccccc1OCc1ccc(F)cc1)c1ccccc1O,n,n,n,25,n,n,23
Brc1ccc(-c2nn3c(-c4ccccn4)nnc3s2)o1,n,n,n,30,n,n,n
O=C(c1ccccc1F)N1N=C(C(F)(F)F)CC1(O)c1ccccc1 (stereo not drawn),n,n,n,n,n,x,x
CN(CC1CCOCC1)C(=O)CC1C(=O)NCCN1C/C=C/c1ccccc1 (stereo not drawn),n,n,n,95,n,n,n
O=C(NC(=S)NNC(=O)c1ccccc1O)c1cccnc1,n,n,n,29.2,n,n,30.9
N#Cc1c(N)sc(=S)c2c1CCCCC2,n,19,21,26,n,n,26
Cn1nc(SCc2ccccc2)c(=O)[nH]c1=O,n,n,n,n,n,x,x
COc1ccc(CCNC(=O)C(=O)NCC2OCCN2S(=O)(=O)c2ccc(OC)cc2)cc1 (stereo not drawn),n,n,n,49,n,n,n
CC(=O)NNC(=S)NC(=O)c1ccc(C)cc1,n,n,n,23,n,n,20
C=CCn1c(C)cc(-c2csc(NC(=O)CCc3nc4ccccc4c(=O)[nH]3)n2)c1C,n,n,n,25,n,n,n
CC1=Nc2ccccc2/C1=C/c1nc(-c2ccc(C)s2)oc1O,n,n,n,19,n,n,n
COc1ccccc1C(=O)NNC(=S)NC(=O)c1cc(OC)c(OC)c(OC)c1,n,n,n,19,n,n,n
Cn1c2ccccc2c2cc(/C=N/NC(=O)c3cc(O)cc(O)c3)ccc21,n,n,n,n,n,x,x
O=C(Cn1nnc(-c2ccccc2)n1)N/N=C/c1cccc([N+](=O)[O-])c1O,n,n,n,37.5,n,n,49.8
CCN1/C(=C/C=C/c2oc3ccc(-c4ccccc4)cc3[n+]2CC)Oc2ccc(-c3ccccc3)cc21,n,n,n,104.7,n,152.1,57.6
Cc1[nH]c(C)c2c(=O)n(-c3ccccc3)ncc12,n,n,n,31,n,n,n
O=C(Nc1ccc(F)c(Cl)c1)C1Cc2c(-c3ccc4c(c3)OCO4)ccnc2O1 (stereo not drawn),n,n,n,29,n,n,n
Clc1c(-c2ccccc2)nc2ccccn12,n,n,n,n,n,x,x
Oc1c(C=Nc2cccc3cccnc23)sc2ccccc12,n,n,n,29,x,60,28
O=c1ccc2cc3c(-c4ccccc4)coc3cc2o1,n,n,n,n,n,x,x
